PubChem BioAssay (EPA / NIEHS)
Results filed as inconclusive are left out. More than one record can exist for a structure, and the calls need not agree. Calls of active or inactive are those of the source. The calls were made as follows, unless noted: active = hit-call score of the fitted dose curve at least 0.9, where 1 is the maximum; inactive = score below 0.9.

Key:
[1] = CCTE_Shafer_MEA_dev_active_electrodes_number: CCTE's Neural Network Formation Assay for Number of Active Electrodes, Shafer Lab (AID 2284040; active = hit-call score of the fitted dose curve at least 0.9, where 1 is the maximum;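 as to AC50: potency for loss of active electrodes versus DMSO so lower counts are hits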)
Outline: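 Developing rat cortical networks on MEAs, exposed DIV 0–12. Value is the AUC of active-electrode counts (≥5 spikes/min) from days 5, 7, 9, 12, relative to DMSO.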

[2] = CCTE_Shafer_MEA_dev_burst_rate: CCTE's Neural Network Formation Assay for Burst Rate, Shafer Lab (AID 2284042);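 as to AC50: potency for loss of burst rate below DMSO control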
Outline: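 Exposure ran continuously over 12 days of network development in rat cortical cultures, with compound refreshed during full media changes on DIV 5 and 9. Single-electrode bursts per recording time, well-mean over active electrodes, trapezoidal AUC across days 5–12, fitted downward relative to DMSO.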

[3] = CCTE_Shafer_MEA_dev_bursting_electrodes_number: CCTE's Neural Network Formation Assay for Number of Bursting Electrodes, Shafer Lab (AID 2284043; active = hit-call score of the fitted dose curve at least 0.9, where 1 is the maximum;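 as to AC50: potency is for loss of bursting electrodes relative to DMSO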)
Outline: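 Counted: electrodes with burst rate ≥1 per 2 min in each well. Cells: primary rat cortex, 1.5 x 10^5/well, on 16-electrode MEA wells. Exposure: DIV 0–12, compound renewed DIV 5 and 9. Recording days 5, 7, 9, 12; AUC vs DMSO baseline.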

[4] = CCTE_Shafer_MEA_dev_per_burst_interspike_interval: CCTE's Neural Network Formation Assay for Burst Interspike Interval, Shafer Lab (AID 2284044);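 also: mean spike spacing inside bursts as AUC over recordings on days 5 7 9 12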;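 as to AC50: potency for a decrease of within-burst interspike interval below DMSO level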
Outline: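 Neurons from rat cortex plated onto PEI-coated MEA wells with laminin […] at 1.5 x 10^5 cells/well, then treated from day 0. Media and compound fully replaced on DIV 5 and 9. Extracellular spontaneous firing recorded four times; interspike interval per burst summarised as AUC.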

[5] = CCTE_Shafer_MEA_dev_burst_duration_mean: CCTE's Neural Network Formation Assay for Mean Burst Duration, Shafer Lab (AID 2284045);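 as to AC50: curve fitted for loss meaning shorter burst duration than DMSO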
Outline: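 Network-formation assay in primary rat cortical neurons; treatment spans twelve days of development. Mean burst duration per well is integrated by trapezoidal AUC and fitted in the loss-of-signal direction against DMSO baseline.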

[6] = CCTE_Shafer_MEA_dev_interburst_interval_mean: CCTE's Neural Network Formation Assay for Mean Interburst Interval, Shafer Lab (AID 2284046);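 also: well-mean interburst interval of bursting electrodes as AUC over four recording days; curve fitted for decrease in interburst interval relative to DMSO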
Outline: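 Primary rat cortical neurons on PEI-coated 48-well MEA plates (laminin added with cells at plating) (16 electrodes/well), exposed from plating day 0 with renewal at DIV 5 and 9. Mean inter-burst interval averaged over bursting electrodes, AUC across days 5, 7, 9, 12; DMSO baseline.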

[7] = CCTE_Shafer_MEA_dev_inter_network_spike_interval_mean: CCTE's Neural Network Formation Assay for Mean Inter-network Spike Interval, Shafer Lab (AID 2284047);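 as to AC50: potency for a decrease in mean inter-network spike interval below DMSO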
Outline: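 Mean time between consecutive network-spike peaks, recorded extracellularly (adaptive spike detection) on DIV 5, 7, 9 and 12, summarized as trapezoidal AUC. Rat cortical cultures on MEAs dosed continuously days 0–12, re-dosed at feeds; loss-of-signal fit relative to DMSO.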

[8] = CCTE_Shafer_MEA_dev_network_spike_peak: CCTE's Neural Network Formation Assay for Mean Number of Electrodes in Network Spike, Shafer Lab (AID 2284049);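 as to AC50: fitted for loss of signal meaning fewer electrodes in network spikes than DMSO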
Outline: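 Continuous 12-day exposure of rat cortical cultures, starting at plating, on MEA plates. Endpoint: electrodes participating in network-spike peaks, AUC across DIV 5–12, DMSO as negative control.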

DIO2 (gene 1734) = assay: CCTE_GLTED_hDIO2: CCTE's human Deiodinase 2 (DIO2) Inhibition Assay, Great Lakes Toxicology and Ecology Division (GLTED) Lab (AID 2284050; active = hit-call score of the fitted dose curve at least 0.9, where 1 is the maximum)
Outline: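 Readout: absorbance from Sandell-Kolthoff detection of free iodide released by human DIO2 during a 3 h incubation with chemical. Cell-free format, n=3; activity fitted relative to DMSO negative control.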

[9] = biological target: Estrogen receptor (Homo sapiens) (UniProt P03372); assay: CCTE_Deisenroth_AIME_384WELL_LUC_Shift: CCTE's 384-well Estrogen Receptor Transactivation Assay with AIME metabolic competence data shift (ERTA luciferase; difference in metabolism positive and negative), Deisenroth Lab (AID 2284041);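 also: shift is response with S9 minus without S9 so positive means metabolism raised ER signal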
Procedure: CCTE_Deisenroth_AIME_384WELL (AIME metabolism assay) is a cell-based, single-readout assay that uses VM7Luc4E2, a human mammary gland/breast cell line, with measurements taken at 24 hour after chemical dosing in a 384-well plate.CCTE_Deisenroth_AIME_384WELL_LUC_Shift is one of two analysis components calculated from the CCTE_Deisenroth_AIME_384WELL assay. […] AIME is optimized to impart phase I hepatic metabolism using phenobarbital/beta-naphthoflavone induced hepatic S9 from male Sprague Dawley rats. Parent chemicals are incubated for 2 hours in the AIME assay prior to transfer to the VM7Luc ERTA assay plate. […] The metabolic curve shift response is defined as the pairwise difference between the positive (AEID 2488) and negative (AEID 2490) normalized response values at each concentration for a given chemical across replicate experiments. The pairwise differences form the basis for a concentration-response curve. Standard curve fit analysis identfiied chemicals where the calculated shift was greater than the shift-derived baseline cutoff. A positive hit designation in this endpoint indicates a significant shift trend in the positive direction for bioactivation.
The AIME procedure consists of a preparative "pre-stamping" step using a barium chloride/poly-L-lysine (PLL) solution followed by "stamping" the lid in alginate-hepatic S9 (metabolism positive) or alginate-water (metabolism negative) to form microspheres. Once stamping is completed, the AIME lids are placed in duplicate microplates (metabolism positive or negative) containing chemical solutions and incubated for two hours to facilitate metabolic reactions. The conditioned medium, containing parent chemical or metabolites, is then transferred to the cell-based VM7Luc Estrogen Receptor Transactivation Assay (ERTA) for 24 hours. A typical experimental design tests a 10-point concentration series (0.002 - 200 uM) for 8 compounds (96-well format)1 or 32 compounds (384-well format)2 in single technical replicate. AIME assay controls include trans-stilbene (bioactivated control) and ethylparaben (bioinactivated control). ERTA assay plate controls include 17-beta estradiol (positive control) and DMSO (solvent control). Experiments typically comprise a minimum of four experimental replicates (n=4).

Measured: AC50

Sequence of Estrogen receptor (Homo sapiens) (P03372 whole entry, looked up): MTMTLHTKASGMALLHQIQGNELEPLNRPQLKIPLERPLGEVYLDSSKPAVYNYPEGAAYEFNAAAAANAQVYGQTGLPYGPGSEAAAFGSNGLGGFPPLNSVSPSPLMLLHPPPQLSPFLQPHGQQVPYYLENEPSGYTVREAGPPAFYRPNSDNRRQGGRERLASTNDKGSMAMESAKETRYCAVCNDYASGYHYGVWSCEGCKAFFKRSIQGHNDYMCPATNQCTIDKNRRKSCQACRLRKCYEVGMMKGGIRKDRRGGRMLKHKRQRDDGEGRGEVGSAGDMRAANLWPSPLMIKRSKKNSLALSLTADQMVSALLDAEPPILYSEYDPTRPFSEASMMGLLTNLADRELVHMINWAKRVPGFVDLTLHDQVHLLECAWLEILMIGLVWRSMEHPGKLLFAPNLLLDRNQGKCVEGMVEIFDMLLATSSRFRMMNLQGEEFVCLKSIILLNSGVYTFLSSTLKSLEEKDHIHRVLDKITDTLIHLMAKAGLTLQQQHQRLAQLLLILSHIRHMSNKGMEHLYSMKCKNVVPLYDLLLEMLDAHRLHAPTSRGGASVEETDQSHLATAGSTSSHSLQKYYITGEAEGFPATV

O=C(F)C(F)(F)C(F)(F)C(F)(F)C(F)F
not listed: DIO2 (gene 1734) | [9]
inactive: all other assays above

O=C(C=C(O)C(F)(F)F)C(F)(F)F
not listed: [1] | DIO2 (gene 1734) | [9]
inactive: all other assays above

O=P(O)(O)CCC(F)(F)C(F)(F)C(F)(F)C(F)(F)C(F)(F)C(F)(F)C(F)(F)C(F)(F)F
inactive: [2] | [4] | [5] | [7]
active: [1] 4.18 µM | [3] 2.39 µM | [6] 8.6 µM | [8] 4.22 µM | DIO2 (gene 1734) 146 µM

COC(=O)C(F)(F)C(F)(F)C(F)(F)F
not listed: DIO2 (gene 1734) | [9]
inactive: all other assays above

OCC(F)(F)C(F)(F)C(F)(F)C(F)(F)C(F)(F)C(F)(F)C(F)(F)C(F)(F)C(F)(F)C(F)(F)C(F)(F)F
active: [1] 15 µM | [3] 6.73 µM | [6] 26.4 µM | [8] 8.24 µM
inactive: [1] | [2] | [3] | [4] | [5] | [6] | [7] | [8]

CCCCCCCCCC=CCC1CC(=O)OC1=O (stereo unspecified)
inactive: [9]
active: DIO2 (gene 1734) 64.3 µM

CCCCCCCCCCCCOC(=O)c1cc(O)c(O)c(O)c1
inactive: [9]
active: DIO2 (gene 1734) 82 µM

CCCCCCCCCCCC
active: DIO2 (gene 1734) 24.5 µM

CCCCCCCCCCCCOS(=O)(=O)O
active: DIO2 (gene 1734) 101 µM

C=CC(F)(F)C(F)(F)C(F)(F)C(F)(F)F
not listed: DIO2 (gene 1734) | [9]
inactive: all other assays above

O=CC(F)(F)C(F)(F)C(F)(F)C(F)F
not listed: DIO2 (gene 1734) | [9]
inactive: all other assays above

CN(C)CCOC(c1ccccc1)c1ccccc1
active: [1] 6.36 µM | [3] 4.33 µM | [8] 10 µM
not listed: DIO2 (gene 1734) | [9]
inactive: all other assays above

FC(F)=C(F)C(F)(F)C(F)(F)C(F)(F)C(F)F
inactive: [2] | [4] | [5] | [6] | [7] | [8]

NC(=NCCCCCCN=C(N)/N=C(\N)Nc1ccc(Cl)cc1)/N=C(\N)Nc1ccc(Cl)cc1
inactive: [9]
active: DIO2 (gene 1734) 13 µM

O=CC(F)(F)C(F)(F)C(F)(F)F
not listed: DIO2 (gene 1734) | [9]
inactive: all other assays above

CC(C)c1c(C(=O)Nc2ccccc2)c(-c2ccccc2)c(-c2ccc(F)cc2)n1CC[C@@H](O)C[C@@H](O)CC(=O)O
active: [1] 0.00981 µM | [2] 0.00894 µM | [3] 0.00922 µM | [4] 0.0255 µM | [5] 0.0105 µM | [6] 0.00832 µM | [7] 0.00722 µM | [8] 0.00641 µM

NC(C(F)(F)F)C(F)(F)F
not listed: DIO2 (gene 1734) | [9]
inactive: all other assays above
